Measurements as given in PubChem BioAssay (NCI).
About 79,000 compounds went through this panel and 15% of them were active in at least one assay; those are over-represented in the sample as a whole. Unmarked numbers belong to inactive results. Calls of active or inactive are those of the source. Rule as the data show it: active = growth inhibition above about 70%; inactive = the rest.

What was measured:
[1] = NCI Yeast Anticancer Drug Screen. Data for the rad50 strain (AID 155);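 also: 0% = growth of vehicle-only cultures of the same strain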; conditions: S. cerevisiae rad50 strain growth inhibition, active compounds read high
Procedure, shortened: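 Inhibition values express reduced yeast growth in compound-treated cultures relative to vehicle-treated controls.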

[2] = NCI Yeast Anticancer Drug Screen. Data for the mec2-1 strain (AID 157); conditions: S. cerevisiae mec2-1 strain, active compounds read high
Procedure, shortened: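 Growth inhibition is read against vehicle-treated controls after compound exposure of the mec2-1 yeast strain, which is defective in DNA damage repair or cell cycle control.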

[3] = NCI Yeast Anticancer Drug Screen. Data for the sgs1 mgt1 strain (AID 161);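 also: 0% = growth of cultures given vehicle only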; conditions: S. cerevisiae sgs1 mgt1 strain, active compounds read high
Procedure, shortened: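 This yeast growth screen uses a strain with defined DNA-repair lesions; compound-treated growth is compared with vehicle-treated growth.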

[4] = NCI Yeast Anticancer Drug Screen. Data for the cln2 rad14 strain (AID 165);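 also: 0% = growth equal to vehicle treated cultures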; conditions: S. cerevisiae cln2 rad14 strain, active compounds read high
Procedure, shortened: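 Growth inhibition, relative to vehicle-treated controls, is the read-out. The test organism is a yeast strain with defined genetic alterations, cln2 rad14.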

[5] = NCI Yeast Anticancer Drug Screen. Data for the bub3 strain (AID 167); conditions: S. cerevisiae bub3 mutant strain, active compounds read high
Procedure, shortened: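 Steps: expose the mutant yeast strain to compound; grow alongside vehicle-treated cultures; measure growth; express inhibition against the vehicle cultures.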

[6] = NCI Yeast Anticancer Drug Screen. Data for the mlh1 rad18 strain (AID 175); conditions: S. cerevisiae mlh1 rad18 strain growth inhibition, active compounds read high
Procedure, shortened: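 Cells of a genetically altered yeast strain, deficient in DNA damage repair, were treated with compound. Their growth was then compared with that of vehicle-treated cultures to give inhibition.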

[7] = at 5.0 µM (retest, dose inferred, filed as 0.5)
[8] = at 50.0 µM (retest, dose inferred, filed as 5.0)

Row | Structure (SMILES) | growth inhibition [1, 7] | growth inhibition [1, 8] | growth inhibition ([1]; at 50.0 µM) | growth inhibition [2, 7] | growth inhibition [2, 8] | growth inhibition ([2]; at 50.0 µM) | growth inhibition [3, 7] | growth inhibition [3, 8] | growth inhibition ([3]; at 50.0 µM) | growth inhibition [4, 7] | growth inhibition [4, 8] | growth inhibition ([4]; at 50.0 µM) | growth inhibition [5, 7] | growth inhibition [5, 8] | growth inhibition ([5]; at 50.0 µM) | growth inhibition [6, 7] | growth inhibition [6, 8] | growth inhibition ([6]; at 50.0 µM)
1 | NC(CCCCCC(N)C(=O)O)C(=O)O (configuration not stated) | -165% | -146% | 15.1% | -50% | -54% | 9.1% | -66% | -66% | 14.9% | -60% | -83% | 76.8% (active) | -67% | -71% | 18.8% | -241% | -121% | 3.05%
2 | NC(=O)C1(Br)C=[N+](Cc2ccccc2)CCC1 (configuration not stated) | 0% | -2% | 29.2% | 3% | -3% | 11.9% | -3% | -4% | 11.8% | -2% | -3% | 13.9% | -2% | -6% | -3.4% | 2% | 1% | 24.4%
3 | Cc1ccnc(-c2cc(C)ccn2)c1 | 6% | 96% (active) | 64% | -3% | 98% (active) | 23.1% | -4% | 57% | 57.9% | -1% | 95% (active) | -46.7% | 4% | 91% (active) | -3.15% | 7% | 98% (active) | 37.9%
4 | CCOc1ccc(Nc2nc(C)c(C(=O)/C=C/c3ccc(Cl)cc3Cl)s2)cc1 | 25% | 25% | 71.1% (active) | -6% | -6% | 31.9% | 8% | 8% | 33% | 6% | 6% | 48.4% | 6% | 6% | 55.5% | 20% | 20% | 17.6%
5 | Cc1cccc(C)c1O | 17% | 99% (active) | 99% (active) | -1% | 99% (active) | 98.5% (active) | 0% | 98% (active) | 98.8% (active) | -9% | 98% (active) | 97.8% (active) | 3% | 91% (active) | 98.5% (active) | 5% | 99% (active) | 99.5% (active)
6 | COC(=O)C1(C)CCCC2(C)C3CC(=O)C(C(C)C)=CC3(O)CCC12 (configuration not stated) | 7% | 8% | 10.7% | -1% | -3% | -3.25% | 4% | -15% | 3.1% | -75% | -27% | 13.7% | 5% | 2% | 0.8% | 15% | 19% | -5.95%
7 | c1ccc([P+](Cc2ccc(C[P+](c3ccccc3)(c3ccccc3)c3ccccc3)s2)(c2ccccc2)c2ccccc2)cc1 | 35% | 90% (active) | 80% (active) | 33% | 96% (active) | 80.3% (active) | 37% | 98% (active) | 80.7% (active) | 17% | 77% (active) | 67.4% | 47% | 96% (active) | 81% (active) | 43% | 96% (active) | 75.8% (active)
8 | CCCCCCCCN1C(=O)c2ccccc2S1(=O)=O | -2% | 95% (active) | 22.9% | -4% | 96% (active) | 32.1% | -2% | 94% (active) | 73.8% (active) | -17% | 95% (active) | -27.6% | 25% | 96% (active) | 89.2% (active) | -2% | 95% (active) | 76.2% (active)
9 | CC(C)c1ccc(N2C(=O)C=CC2=O)cc1 | 98% (active) | 97% (active) | 99.7% (active) | 98% (active) | 99% (active) | 99.7% (active) | 95% (active) | 98% (active) | 99.5% (active) | 91% (active) | 99% (active) | 99.5% (active) | 98% (active) | 98% (active) | 99.5% (active) | 95% (active) | 98% (active) | 99.2% (active)
